# Assay results: the supplement of paper PMC11732987, “Enantioselective OTUD7B fragment discovery through chemoproteomics screening and high-throughput optimisation” (Communications Chemistry, 2025)
# Unmarked numbers belong to inactive results.
# Tests used:
# Assay in all cases: log2 ratio of Biotin-Ahx-Ub-VS probe labelling (fragment/DMSO); higher = less target engagement (more negative = stronger competition), active = hit call of the paper (q ≤ 0.05, log2 ratio ≤ -1)
# Conditions in all cases: compound concentration: 200 uM; treatment time: 3 h
# ALG13 = target: T1, ALG13 (UniProt Q9NP73)
# T1 sequence (whole entry): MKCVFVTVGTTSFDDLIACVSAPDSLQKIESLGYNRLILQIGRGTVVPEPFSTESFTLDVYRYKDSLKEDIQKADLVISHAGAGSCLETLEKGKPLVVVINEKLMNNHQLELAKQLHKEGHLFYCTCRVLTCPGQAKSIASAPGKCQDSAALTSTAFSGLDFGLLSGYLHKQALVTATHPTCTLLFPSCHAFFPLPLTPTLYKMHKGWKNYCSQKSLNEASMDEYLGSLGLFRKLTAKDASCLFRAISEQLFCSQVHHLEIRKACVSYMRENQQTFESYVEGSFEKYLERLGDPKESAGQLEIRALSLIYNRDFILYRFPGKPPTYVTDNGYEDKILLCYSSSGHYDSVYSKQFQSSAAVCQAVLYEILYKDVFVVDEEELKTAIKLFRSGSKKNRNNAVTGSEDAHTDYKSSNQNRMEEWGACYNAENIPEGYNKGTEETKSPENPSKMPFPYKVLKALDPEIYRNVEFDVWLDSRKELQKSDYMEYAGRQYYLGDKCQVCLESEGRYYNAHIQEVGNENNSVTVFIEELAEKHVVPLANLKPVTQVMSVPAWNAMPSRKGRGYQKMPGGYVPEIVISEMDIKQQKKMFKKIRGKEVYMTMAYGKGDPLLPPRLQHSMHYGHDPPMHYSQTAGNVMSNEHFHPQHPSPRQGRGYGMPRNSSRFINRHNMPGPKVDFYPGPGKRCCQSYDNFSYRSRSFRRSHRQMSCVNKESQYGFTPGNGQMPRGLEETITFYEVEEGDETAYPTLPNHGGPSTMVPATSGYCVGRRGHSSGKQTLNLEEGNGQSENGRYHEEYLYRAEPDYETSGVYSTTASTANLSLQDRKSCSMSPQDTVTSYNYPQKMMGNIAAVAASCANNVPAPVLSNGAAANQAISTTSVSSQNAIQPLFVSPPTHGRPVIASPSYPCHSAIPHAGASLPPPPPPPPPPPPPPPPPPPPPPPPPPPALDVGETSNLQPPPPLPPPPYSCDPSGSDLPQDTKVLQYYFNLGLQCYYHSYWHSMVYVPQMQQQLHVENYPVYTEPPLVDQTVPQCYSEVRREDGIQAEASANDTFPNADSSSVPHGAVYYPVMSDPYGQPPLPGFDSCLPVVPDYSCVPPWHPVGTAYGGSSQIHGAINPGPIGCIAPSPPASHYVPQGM
# Outline: (§1)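 HEK293T lysate (495 µg per sample, in Tris/CHAPS/IGEPAL buffer with protease inhibitors) was exposed in triplicate for 3 h to fragment at 200 µM or to vehicle, then to Biotin-Ahx-Ub-VS at 0.5 µM final for 1 h. Labelled DUBs were enriched on NeutrAvidin, digested with LysC and trypsin, and analysed by diaPASEF LC-MS/MS. Spectronaut label-free quantities were normalised to the global median, and values are average log2 ratios of fragment over vehicle from an unpaired t-test. Only proteins with ≥2 unique peptides were used.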
# ATXN3 = ATXN3 (UniProt P54252)
# Chain of ATXN3 (P54252 whole entry): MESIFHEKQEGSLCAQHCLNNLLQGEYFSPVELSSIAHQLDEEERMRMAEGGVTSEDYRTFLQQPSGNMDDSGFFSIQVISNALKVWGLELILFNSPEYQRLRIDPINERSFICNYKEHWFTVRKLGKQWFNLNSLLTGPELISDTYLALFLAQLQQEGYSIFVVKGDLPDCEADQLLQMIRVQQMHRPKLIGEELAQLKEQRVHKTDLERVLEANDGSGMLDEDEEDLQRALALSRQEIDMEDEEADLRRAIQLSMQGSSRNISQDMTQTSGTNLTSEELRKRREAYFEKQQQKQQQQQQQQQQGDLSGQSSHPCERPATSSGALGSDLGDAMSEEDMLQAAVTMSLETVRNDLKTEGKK
# Outline: as §1
# BAP1 = target: T2, BAP1 (UniProt Q92560)
# T2 sequence (whole entry): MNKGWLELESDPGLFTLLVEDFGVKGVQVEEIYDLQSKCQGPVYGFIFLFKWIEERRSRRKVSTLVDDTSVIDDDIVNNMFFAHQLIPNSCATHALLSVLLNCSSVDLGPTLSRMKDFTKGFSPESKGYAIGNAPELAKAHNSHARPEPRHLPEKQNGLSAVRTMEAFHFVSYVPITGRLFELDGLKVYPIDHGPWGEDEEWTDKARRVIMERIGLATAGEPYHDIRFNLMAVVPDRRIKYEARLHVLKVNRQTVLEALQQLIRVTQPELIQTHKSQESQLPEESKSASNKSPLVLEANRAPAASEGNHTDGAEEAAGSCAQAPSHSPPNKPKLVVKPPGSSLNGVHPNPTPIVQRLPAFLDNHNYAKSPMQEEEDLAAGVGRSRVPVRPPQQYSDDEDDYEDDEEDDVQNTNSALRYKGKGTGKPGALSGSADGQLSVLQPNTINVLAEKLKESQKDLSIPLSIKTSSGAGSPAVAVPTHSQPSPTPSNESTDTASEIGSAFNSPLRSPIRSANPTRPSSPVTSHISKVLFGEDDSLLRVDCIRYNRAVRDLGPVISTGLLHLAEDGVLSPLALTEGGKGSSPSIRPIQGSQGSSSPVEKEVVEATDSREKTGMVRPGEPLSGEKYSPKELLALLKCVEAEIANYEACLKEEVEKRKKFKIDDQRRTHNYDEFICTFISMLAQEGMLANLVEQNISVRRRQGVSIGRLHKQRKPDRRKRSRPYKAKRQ
# Outline: as §1
# EIF3F = EIF3F (UniProt O00303)
# Chain of EIF3F (O00303 whole entry): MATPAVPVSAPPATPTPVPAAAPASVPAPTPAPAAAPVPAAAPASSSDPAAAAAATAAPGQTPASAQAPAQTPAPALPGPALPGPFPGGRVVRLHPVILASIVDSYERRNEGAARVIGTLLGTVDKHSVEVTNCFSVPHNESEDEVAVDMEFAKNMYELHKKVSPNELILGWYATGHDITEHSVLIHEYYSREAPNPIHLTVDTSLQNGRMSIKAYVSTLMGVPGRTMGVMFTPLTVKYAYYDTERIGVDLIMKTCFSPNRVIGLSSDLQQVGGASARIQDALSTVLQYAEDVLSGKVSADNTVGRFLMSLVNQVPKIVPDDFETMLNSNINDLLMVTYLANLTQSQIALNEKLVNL
# Outline: as §1
# EIF3H = EIF3H (UniProt O15372)
# Chain of EIF3H (O15372 whole entry): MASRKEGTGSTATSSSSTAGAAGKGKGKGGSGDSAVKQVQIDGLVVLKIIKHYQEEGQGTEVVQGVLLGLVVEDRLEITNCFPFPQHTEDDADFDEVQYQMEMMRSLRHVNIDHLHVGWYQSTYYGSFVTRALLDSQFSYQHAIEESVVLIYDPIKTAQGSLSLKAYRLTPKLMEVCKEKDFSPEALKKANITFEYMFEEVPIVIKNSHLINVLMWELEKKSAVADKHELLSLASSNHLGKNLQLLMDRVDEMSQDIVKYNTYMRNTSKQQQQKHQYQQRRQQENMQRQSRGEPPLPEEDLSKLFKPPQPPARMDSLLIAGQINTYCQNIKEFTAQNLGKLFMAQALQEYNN
# Outline: as §1
# FAM105A = target: T3, FAM105A (UniProt Q9NUU6)
# T3 sequence (whole entry): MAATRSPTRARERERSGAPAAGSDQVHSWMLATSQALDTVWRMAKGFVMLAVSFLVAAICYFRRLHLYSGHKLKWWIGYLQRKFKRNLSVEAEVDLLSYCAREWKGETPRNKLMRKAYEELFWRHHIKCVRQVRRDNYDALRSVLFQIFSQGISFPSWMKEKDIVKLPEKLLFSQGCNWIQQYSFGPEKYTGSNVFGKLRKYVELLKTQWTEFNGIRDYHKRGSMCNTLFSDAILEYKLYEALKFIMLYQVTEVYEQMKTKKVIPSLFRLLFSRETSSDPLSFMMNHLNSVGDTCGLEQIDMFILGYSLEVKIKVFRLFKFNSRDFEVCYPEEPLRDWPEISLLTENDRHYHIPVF
# Outline: as §1
# OTUB1 = OTUB1 (UniProt Q96FW1)
# Chain of OTUB1 (Q96FW1 whole entry): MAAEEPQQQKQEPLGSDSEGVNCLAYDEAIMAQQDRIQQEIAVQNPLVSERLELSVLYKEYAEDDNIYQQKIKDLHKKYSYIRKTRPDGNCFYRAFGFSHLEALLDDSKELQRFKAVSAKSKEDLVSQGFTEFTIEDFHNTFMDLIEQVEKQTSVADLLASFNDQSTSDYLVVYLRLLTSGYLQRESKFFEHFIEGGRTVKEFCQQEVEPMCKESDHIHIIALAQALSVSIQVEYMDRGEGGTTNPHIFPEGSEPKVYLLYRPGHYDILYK
# Outline: as §1
# OTUD4 = target: T4, OTUD4 (UniProt Q01804)
# T4 sequence (whole entry): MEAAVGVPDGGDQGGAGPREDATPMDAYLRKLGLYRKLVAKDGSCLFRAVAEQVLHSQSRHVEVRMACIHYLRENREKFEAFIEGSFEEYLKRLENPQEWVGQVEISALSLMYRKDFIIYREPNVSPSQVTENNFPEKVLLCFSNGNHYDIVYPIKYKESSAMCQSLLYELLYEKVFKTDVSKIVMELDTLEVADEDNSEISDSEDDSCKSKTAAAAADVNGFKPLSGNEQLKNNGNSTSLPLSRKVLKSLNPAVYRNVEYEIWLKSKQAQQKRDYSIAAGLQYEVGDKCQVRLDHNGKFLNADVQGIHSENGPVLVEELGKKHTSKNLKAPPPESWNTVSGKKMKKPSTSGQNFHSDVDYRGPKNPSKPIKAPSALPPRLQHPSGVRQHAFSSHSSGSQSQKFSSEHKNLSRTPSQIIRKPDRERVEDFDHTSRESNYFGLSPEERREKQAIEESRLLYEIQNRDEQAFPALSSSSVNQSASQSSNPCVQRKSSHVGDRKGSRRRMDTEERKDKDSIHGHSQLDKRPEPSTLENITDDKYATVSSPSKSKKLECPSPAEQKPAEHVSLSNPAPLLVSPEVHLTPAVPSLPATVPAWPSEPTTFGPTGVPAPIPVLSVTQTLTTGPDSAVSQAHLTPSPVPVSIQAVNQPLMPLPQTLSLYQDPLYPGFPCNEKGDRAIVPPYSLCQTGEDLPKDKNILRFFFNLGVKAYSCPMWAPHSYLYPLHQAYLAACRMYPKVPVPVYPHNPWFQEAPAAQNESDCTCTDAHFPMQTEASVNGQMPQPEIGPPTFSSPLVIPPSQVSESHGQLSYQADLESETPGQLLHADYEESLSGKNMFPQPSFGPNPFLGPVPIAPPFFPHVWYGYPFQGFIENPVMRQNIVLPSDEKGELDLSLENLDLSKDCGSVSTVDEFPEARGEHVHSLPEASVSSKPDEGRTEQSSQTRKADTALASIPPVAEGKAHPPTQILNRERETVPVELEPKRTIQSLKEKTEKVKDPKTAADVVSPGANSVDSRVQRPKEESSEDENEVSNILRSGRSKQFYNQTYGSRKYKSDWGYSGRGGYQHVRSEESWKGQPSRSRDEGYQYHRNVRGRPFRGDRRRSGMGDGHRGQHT
# Outline: as §1
# OTUD5 = target: T5, OTUD5 (UniProt Q96G74)
# T5 sequence (whole entry): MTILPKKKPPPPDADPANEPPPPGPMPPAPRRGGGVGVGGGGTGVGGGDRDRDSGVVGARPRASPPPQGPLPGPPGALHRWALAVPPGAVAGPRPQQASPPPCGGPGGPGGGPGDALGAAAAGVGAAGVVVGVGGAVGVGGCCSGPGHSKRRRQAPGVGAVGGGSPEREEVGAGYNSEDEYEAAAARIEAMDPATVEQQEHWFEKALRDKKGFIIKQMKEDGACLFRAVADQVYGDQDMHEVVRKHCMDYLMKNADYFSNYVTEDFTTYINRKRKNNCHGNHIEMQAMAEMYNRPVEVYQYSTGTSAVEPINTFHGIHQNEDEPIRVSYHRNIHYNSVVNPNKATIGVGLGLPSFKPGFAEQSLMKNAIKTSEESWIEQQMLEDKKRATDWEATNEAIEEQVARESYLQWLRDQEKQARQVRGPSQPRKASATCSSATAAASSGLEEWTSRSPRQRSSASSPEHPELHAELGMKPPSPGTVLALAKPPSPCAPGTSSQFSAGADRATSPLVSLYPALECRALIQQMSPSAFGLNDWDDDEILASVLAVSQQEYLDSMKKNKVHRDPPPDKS
# Outline: as §1
smiles,measurement,setting,value
O=C(CCl)Nc1ccc(F)cc1Cl,log2 ratio of Biotin-Ahx-Ub-VS probe labelling,ALG13,-0.23
same,log2 ratio of Biotin-Ahx-Ub-VS probe labelling,ATXN3,-0.598
same,log2 ratio of Biotin-Ahx-Ub-VS probe labelling,BAP1,-3.7 (active)
same,log2 ratio of Biotin-Ahx-Ub-VS probe labelling,EIF3F,-0.37
same,log2 ratio of Biotin-Ahx-Ub-VS probe labelling,EIF3H,0.131
same,log2 ratio of Biotin-Ahx-Ub-VS probe labelling,FAM105A,0.0383
same,log2 ratio of Biotin-Ahx-Ub-VS probe labelling,OTUB1,-0.452
same,log2 ratio of Biotin-Ahx-Ub-VS probe labelling,OTUD4,-0.578
same,log2 ratio of Biotin-Ahx-Ub-VS probe labelling,OTUD5,-0.8
